Screens: PubChem BioAssay, National Center for Advancing Translational Sciences (NCATS)
Only some compounds are listed: those with a hit (about 2.6% of all), similar ones and a draw of the others.
GFP derepression = derepresses silenced GFP locus in mouse C127i cells. mouse C127i GFP locus derepression, cytometry, 30 h. Potency, µM (series often up to 46.1 µM), without a hit: top-dose GFP derepression (activation). actives 0.09% (n = 68,000); note: % of control where 0% means no effect
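Locus derepression in mouse mammary C127i cells whose integrated CMV-GFP reporter is normally silent; GFP expression after 30 h compound treatment was quantified by counting fluorescent cells.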
FLuc inh = inhibitors of firefly luciferase. P08659. purified firefly luciferase, luminescence, 8 min. Potency, µM (top dose mostly 57.1 µM), without a hit: at the top dose activity change, negative = inhibition, most hits filed as inhibitors. actives 2.2% (n = 72,000); note: potency is the fitted concentration of half-maximal effect; % is set by controls: 0 for no effect and ±100 for the full control effect; nearly all actives have a fitted effect of over 40% in size
Target sequence (P08659 whole entry, looked up): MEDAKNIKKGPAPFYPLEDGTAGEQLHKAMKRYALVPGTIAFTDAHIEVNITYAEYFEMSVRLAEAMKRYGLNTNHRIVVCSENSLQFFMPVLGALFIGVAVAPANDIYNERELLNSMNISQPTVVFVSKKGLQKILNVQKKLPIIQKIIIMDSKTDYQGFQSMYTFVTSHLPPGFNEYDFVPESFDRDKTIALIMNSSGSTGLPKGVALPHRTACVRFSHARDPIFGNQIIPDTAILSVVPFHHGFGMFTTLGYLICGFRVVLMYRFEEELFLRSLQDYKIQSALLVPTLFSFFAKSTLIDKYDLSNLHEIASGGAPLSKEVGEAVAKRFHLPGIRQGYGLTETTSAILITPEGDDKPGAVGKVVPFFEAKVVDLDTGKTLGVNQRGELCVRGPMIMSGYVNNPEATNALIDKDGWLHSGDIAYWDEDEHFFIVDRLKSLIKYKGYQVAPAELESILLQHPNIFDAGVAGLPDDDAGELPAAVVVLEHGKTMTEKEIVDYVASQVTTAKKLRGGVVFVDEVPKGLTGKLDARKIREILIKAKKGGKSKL
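Here, luciferase activity is measured as luminescence following an 8 min room-temperature reaction at 10 uM ATP, pH 7.2. Every library sample is titrated.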
HBB splicing = alters splicing of the hemoglobin beta chain | HBB splicing reporter cell assay, activation; EGFP reporter with mutant IVS2-654 intron; response scale: normalised to 500 nM splice-correcting PNA | Potency, µM (doses to about 46.1 µM), without a hit: at the top dose activation, usual class: activators | actives 0.06% (n = 65,000) | AID 925; note: potency is the fitted concentration of half-maximal effect; 0% is about no effect
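HeLa cells stably expressing EGFP interrupted by mutant beta-globin intron 2 (IVS2-654), 500/well in 2% FCS. Treated with compound for 2 days at 37C. Splicing correction scored as total well GFP intensity (488 nm excitation, 500-520 nm emission); 500 nM antisense PNA served as control.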
PK Bst = alters activity of Bacillus stearothermophilus pyruvate kinase. purified pyruvate kinase, luminescence ATP production; ribose 5-phosphate activator present at AC10. Potency, µM. actives 1.2% (n = 51,000). AID 361; in the data active = potency below about 11 µM; inconclusive = mostly about 12 µM to 25 µM;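 the screen sought inhibitors and activators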;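 note: potency is the fitted concentration of half-maximal effect; scaled between full activation by ribose 5 phosphate and full inhibition by luteolin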
The depositor's hits bear a star; i = inactive; ? = inconclusive; · = not tested or not shown; ! = not confirmed by another sample; [ ] = dose if it differs, or a comment. Unless noted, calls come from the whole dose curve; as a rule, active = well fitted curve in the direction sought with a large enough effect; inconclusive = small, poorly fitted or top-dose-only effect, or another doubt; inactive = no such curve, though single readings can be large; an effect the other way counts as inactive or inconclusive.

SMILES	GFP derepression	FLuc inh	HBB splicing	PK Bst
CC(C)c1ccc(NC(=O)c2csnn2)cc1	0%	5µM*	-2%	i
Nc1n[nH]c(-c2ccccc2)c1-c1ccccc1	-3%	3%	0%	·
Oc1ccc(CNCc2ccccc2)c2cccnc12	?	1%[11.4 µM]	2%[9.22 µM]	·
O=C(NC1CCCCC1)c1noc2c1CCCCC2	6%	20µM*	-2%	·
C=C(c1cccc2ccccc12)P(=O)(O)O	0%	5%	-5%[57.5 µM]	0.17*
Cc1nn(C(=O)c2cccs2)c(N)c1-c1ccccc1	·	16µM*	-1%	·
O=c1c(CCc2ccccc2)nc2cnc(N3CCOCC3)nc2n1Cc1ccc(F)cc1	0%[9.22 µM]	1%[11.4 µM]	-1%	·
Cn1cc(-c2nc3cnc(Oc4ccccc4)nc3n(CCC#N)c2=O)c2ccccc21	2%[9.22 µM]	1%[11.4 µM]	16%	·
O=C(Oc1ccccc1)c1ccc(COC(=O)c2cnccn2)cc1	-4%	-11%	0%	>57
Cc1ccc(O)c(N=CC2=C(O)c3ccccc3C2=O)c1	-2%	25µM*	1%	·
Cc1c(/C(O)=C2/C(=O)C(=O)N(CCCN3CCOCC3)C2c2ccncc2)cnn1-c1ccccc1 (stereo unspecified)	0%[20.6 µM]	-1%[25.5 µM]	·	>26
CCC(=O)N[C@@H]1CCc2cccc(OC)c2C1	-1%	25µM*	·	·
O=C(Nc1ccc2c(c1)nc1n2CCOC1)c1ccco1	-2%	16µM*	5%[0.369 µM]	?
Cc1cccc(-c2cc3nc4c(c(N5CCC6(CC5)OCCO6)n3n2)CCCC4)c1	4%	-2%	0%[57.5 µM]	>57
O=Nc1c(-c2c(O)[nH]c3ccccc23)[nH]c2ccccc12	-1%	25µM*!	1%	·
CN1CCc2cc(NC(=O)Nc3cccnc3)ccc21	-2%	?	3%	·
Cc1nc2cnc(N3CCOCC3)nc2n(C[C@H]2CCCO2)c1=O	-5%[9.22 µM]	2%[11.4 µM]	-1%	·
COc1ccc(NC(=O)C2CCC(=O)N2)cc1 (stereo unspecified)	0%	3%	-1%	·
CC1(C)COCN1COC1CCCCC1	2%[9.22 µM]	2%[11.4 µM]	2%[9.22 µM]	·
Cc1ccc(OCc2nc(C#N)c(NCCCn3ccnc3)o2)cc1	1%	1%	-1%	>57
CC(C)C[C@@H](CC(=O)N[C@@H](CCCN)CC(=O)N[C@@H]1CCNC[C@H]1C(=O)N[C@H](CC(=O)N[C@@H](CCC(=O)O)CC(=O)O)Cc1c[nH]c2ccccc12)NC(=O)[C@@H]1CCCC[C@H]1N	·	·	2%	·
COC(=O)C1=C(NC(=O)c2cccc(OC)c2)CCS1	-1%	1%	-2%	>57
O=C(NC1=NCCS1)c1cccc(NC(=O)c2ccco2)c1	2%	-7%	-1%	·
COc1ccc2[nH]c3nc(SC(C)C)nnc3c2c1	1%	1.6µM*	0%[57.5 µM]	4.5*
COC(=O)C/C=C\[C@@H](C)[C@@H](/C=N\OCC[C@H]1C=C[C@H](OC(C)=O)[C@@H](COC(C)=O)O1)NS(=O)(=O)c1ccc(C)cc1	·	1%[11.4 µM]	3%[9.22 µM]	·
SMILES	GFP derepression	FLuc inh	HBB splicing	PK Bst
COc1ccc(N2CCN(CCNC(=O)c3ccc(NC(=O)C4CCCO4)cc3)CC2)cc1 (stereo unspecified)	4%	0%	1%	>57
CN(C)S(=O)(=O)c1cccc(-c2cn3ccccc3n2)c1	0%	-17%	0%[0.369 µM]	·
O=C(OCc1c(Cl)cccc1Cl)c1cccnc1	-2%	1%	1%	9.2*
O=C(Nc1ccc2c(c1)OCO2)c1cccc(F)c1	0%	?	-1%	·
Cc1cc(C)c(/C=C2/C(=O)Nc3ccccc32)[nH]1	0%	-5%	32µM*	·
Oc1c(CN2CCN(c3ccccn3)CC2)cc(Cl)c2cccnc12	3.2µM*	2%	-1%	i
O=c1c2c(nc3c(-c4ccc(Cl)cc4)c[nH]n13)CCCC2	0%	2%	0%[57.5 µM]	3.2*
N#Cc1c(C(F)(F)F)cc(-c2ccccc2)nc1SCc1nc(N)nc(N2CCOCC2)n1	10µM*	0%	10µM*	>57
CCCCOC(=O)Nc1ccc(N2CCCCC2)cc1	2%	13µM*	-6%	·
CN1CCc2nc(SCC(=O)Nc3ccc(F)cc3)c(C#N)cc2C1	4%	3%	·	>57
N#Cc1nc(-c2ccc(OCc3ccccc3)cc2)oc1NCCCn1ccnc1	3%	1%	4%[0.369 µM]	4.3*
Nc1ccc2nc(-c3ccc(Cl)cc3)[nH]c2c1	·	4µM*	0%	·
COc1ccc(C(NC(C)=O)c2ccc3cccnc3c2O)c(OC)c1 (stereo unspecified)	13µM*	1%	-2%	·
